# The supplement of paper PMC3334620
# Over roughly 33,000 sequences, “E-score (-0.5 to 0.5)” has its median near -0.015; the highest 2% begin near 0.3. Only a selection was taken, and the highest values are over-represented in it overall.
# Target: T1, Abf1 (UniProt P14164)
# T1 sequence: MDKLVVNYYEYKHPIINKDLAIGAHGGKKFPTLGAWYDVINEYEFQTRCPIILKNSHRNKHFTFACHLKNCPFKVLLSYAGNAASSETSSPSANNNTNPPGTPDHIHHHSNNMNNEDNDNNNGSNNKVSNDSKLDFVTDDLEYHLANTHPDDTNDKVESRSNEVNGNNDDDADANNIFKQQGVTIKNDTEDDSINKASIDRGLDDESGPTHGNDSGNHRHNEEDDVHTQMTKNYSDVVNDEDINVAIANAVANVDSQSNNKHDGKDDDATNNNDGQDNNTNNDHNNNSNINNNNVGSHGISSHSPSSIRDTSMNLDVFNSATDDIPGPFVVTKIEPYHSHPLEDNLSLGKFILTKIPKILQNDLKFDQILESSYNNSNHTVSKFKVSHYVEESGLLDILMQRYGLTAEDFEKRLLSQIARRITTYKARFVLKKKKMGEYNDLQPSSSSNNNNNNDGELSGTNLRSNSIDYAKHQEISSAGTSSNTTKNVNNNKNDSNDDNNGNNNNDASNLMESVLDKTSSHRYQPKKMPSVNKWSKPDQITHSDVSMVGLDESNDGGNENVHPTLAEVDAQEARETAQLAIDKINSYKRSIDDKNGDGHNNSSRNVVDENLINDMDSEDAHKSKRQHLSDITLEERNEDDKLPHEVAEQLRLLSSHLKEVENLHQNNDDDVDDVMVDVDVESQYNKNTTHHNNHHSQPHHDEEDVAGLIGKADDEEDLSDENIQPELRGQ
# Assay: PBM E-score (8-mer binding enrichment) (E-score (-0.5 to 0.5)); higher = stronger / more preferred TF binding
# Conditions: protein concentration: 200 nM; construct: GST-full length
# Method: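 Universal 'all 10-mer' protein binding microarrays (Agilent AMADID 015681) probed with GST-tagged S. cerevisiae TFs (full-length or DBD) made by in vitro transcription/translation (PURExpress), about 100-200 nM. Bound TF was detected with fluorescent anti-GST. Each ungapped 8-mer (which stands for itself and its reverse complement) is scored by the PBM enrichment score (E-score), a modified Wilcoxon-Mann-Whitney statistic from -0.5 to +0.5, computed with the Universal PBM Analysis Suite. Scale: above 0.35 generally sequence-specific binding.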
row,Sequence,PBM E-score
1,AAATATCA,0.376
2,ACGAACGT,0.289
3,ATCATGTC,0.356
4,ACTTTGTC,0.217
5,GCACGACC,0.0772
6,ACCCCCGT,-0.0911
7,CCCGGCCA,-0.267
8,CCTACGAA,0.253
9,AAACCGAC,-0.0139
10,CATGACAC,0.218
11,AAGAGAAA,-0.0161
12,ATCTGCAG,-0.106
13,TGTACTAA,0.0702
14,AACACCAC,0.00166
15,CGTATGAA,0.426
16,GATAAATA,0.257
17,ATCATACA,0.236
18,AGGCGGTC,-0.166
19,ATCGTCGG,0.218
20,ATGACCCC,-0.103
21,CCGTCTAA,0.266
22,CGTGATGA,0.31
23,AGATTTCA,-0.0514

row,Sequence,PBM E-score
1,TCCACGAA,0.352
2,ACCGTGCA,0.315
3,ATTGATCA,0.267
4,CTGTACGC,-0.106
5,ATCGCGAT,0.411
6,CATATAAC,0.155
7,CGCTGCCG,-0.0244
8,GAGGGACA,-0.103
9,CCGTATGC,0.0398
10,CGTTATAA,0.149
11,CAAATGAA,-0.155
12,GTCACGAC,0.261
13,AGCAGTAC,-0.0878
14,GACGATTA,0.31
15,GATAGGTA,0.0863
16,GGGTTACC,-0.0518
17,GGATGAGA,-0.0398
18,ACGTATCA,0.33
19,AATATCAG,0.119
20,CTCTCGTC,0.011
21,AAGATAGG,-0.151
22,ATACGACA,0.296
23,ATCGTATG,0.302

row,Sequence,PBM E-score
1,GTGACGGA,0.149
2,TAGGCCGA,-0.106
3,CACTTCGA,0.223
4,ACGACCGC,0.041
5,CTGTCGCC,-0.202
6,GAATATCA,0.334
7,ATGATTGG,-0.094
8,GACTGTGC,0.0177
9,ATGTACGC,0.027
10,CTCACTAA,0.129
11,CGTTATAG,0.105
12,ACTTGAAT,0.0842
13,ACATCACC,0.353
14,GTAAACCA,-0.0676
15,CAGAATTC,0.0421
16,AACACTAC,-0.0369
17,CTGTACGA,0.383
18,GCGGAAAC,-0.206
19,ATGTCAAG,-0.0386
20,ACTCGATA,0.199
21,CCCGTACG,0.348
22,ATATCCAA,0.149
23,CCCTCTAA,-0.23

row,Sequence,PBM E-score
1,ATACGGAT,0.297
2,ATTATACA,0.0365
3,GATGATAC,0.297
4,CCGACACC,-0.195
5,ATTACGTA,0.372
6,GATAGGAC,-0.123
7,ACAGCTAA,-0.159
8,ATACGAAA,0.349
9,CGCTCTAA,0.108
10,AACGTGAA,0.057
11,AACTGCGA,-0.0488
12,CTCTCACC,-0.0855
13,GAGTAAAA,0.0646
14,AACCGTCC,-0.0986
15,AGAATGAA,0.144
16,ACGTGATC,0.261
17,GCTATCCA,0.00713
18,CGTTCGTC,0.358
19,CTTACGTA,0.212
20,ACTAGAAA,-0.0186
21,CAATGATC,0.31
22,CCCACGAA,0.316
23,CGTCGTCA,0.24

row,Sequence,PBM E-score
1,AATTTACG,0.0813
2,CACTTCAG,0.0421
3,TATCGTGA,0.286
4,CACCACGA,0.202
5,GTTCGTGA,0.254
6,GACGAAAA,0.337
7,AGACCCCG,-0.0859
8,AACCTGGC,-0.112
9,AGCACTAA,0.154
10,CCTGATGA,0.139
11,TAACGAAA,0.243
12,CGTATAAC,0.366
13,CGTTACAA,0.195
14,CTCGCGAC,0.238
15,ATCATGAG,0.238
16,CTCATTTC,0.0189
17,CTAAGCGA,-0.0187
18,TCTTATCA,0.316
19,GTATACGA,0.242
20,GCGATAAA,0.241
21,GTATATGA,0.12
22,AAGAACAT,0.157
